The sample as a whole holds a higher share of hits than the screen did.
Pf Dd2 inh – inhibitors of Plasmodium falciparum Dd2 growth; Potency, µM (highest dose often 28.9 µM), usual class: inhibitors; actives 4.3% (n = 120,000); AID 1347417; P. falciparum Dd2 growth, SYBR Green, 72 h; active means well fitted inhibition curve with a large enough effect; further: nearly all actives have a fitted effect of over 65% in size
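Readout: SYBR Green fluorescence, 485 nm excitation, 535 nm emission, after ~16 h lysis at 37C. Before that, Dd2-infected red cells (2.5% hematocrit) grew 72 h with compound, 29 uM top final concentration.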
Large screens that a line does not name were inactive.

CCN1C(=O)Cc2ccccc2C1C(=O)NCc1cccc(F)c1 (stereo not drawn)	none
COCCNC(=O)c1nc(-c2cccnc2)c2cnccn12	none
C#C[C@H]1CN2CC[C@H]1C[C@@H]2CNS(=O)(=O)c1cccs1	Pf Dd2 inh 8.9µM
O=C(CC(c1ccccc1)c1ccccc1F)NCc1cccnc1 (stereo not drawn)	none
COCCN1C(=O)CO[C@H]2CN(C3CCOCC3)C[C@H]21	none
CN1CCN(Cc2nc(C3(O)CCN(C(=O)Cc4ccccc4)CC3)cs2)CC1	none
COc1ccc(C(=O)N2CCC3(CC2)NC(=O)N(c2ccccc2)N3)cc1OC	none
O=C1CC(c2c(Cl)cccc2Cl)c2c(ccc3ccccc23)N1 (stereo not drawn)	none
CCCCNC(=O)CCC(=O)NNc1nc2ccccc2c2nc(-c3ccccc3)nn12	none
COc1ccc(C(CC(=O)N2CCCC2)c2cn(Cc3ccccc3)c3ccccc23)cc1OC (stereo not drawn)	none
CC(C)Oc1cccc(-c2cn(C)c(=O)n3cc(CN4CCOCC4)nc23)c1	none
CCc1ccc(C2=CC(c3c(F)cccc3Cl)n3c(nc4ccccc43)N2)cc1 (stereo not drawn)	none
O=C(O)CCC(=O)N1Cc2ccccc2CC2(CCCN2Cc2ccncc2)C1 (stereo not drawn)	none
CCCCNc1nc2ccccc2c2nc(-c3ccccc3)nn12	Pf Dd2 inh 3.16µM
Cc1ccc(C(=O)N2CCCCCCn3c(nnc3-c3ccc(F)cc3)CC2)cn1	none
Cc1ccc(CN(C)Cc2cnc(S(=O)(=O)C(C)C)n2CCc2ccccc2)o1	none
COc1ccc(CC(=O)NC2CCCc3c2[nH]c2ccc(F)cc32)cc1OC (stereo not drawn)	none
O=C(CCNC(=O)c1cnccn1)NC1CCCc2c1[nH]c1ccc(F)cc21 (stereo not drawn)	none
CC(C)NC(=O)N(C1CCOCC1)C1CN(S(=O)(=O)c2cn(C)cn2)C1	none
Cc1noc(C)c1-c1cc2c(c(-c3ccc([S+](C)(=O)[O-])cc3)c1)C(=O)N(C)C2	none
Cc1ccc(-c2nnc(Nc3cccc(O)c3)c3ccccc23)cc1S(=O)(=O)N1CCN(C)CC1	Pf Dd2 inh 10µM
Cc1nc(-c2ccc(Cl)cc2)n(Cc2ccc(F)cc2F)c(=O)c1CCO	none
N#Cc1cccc(NC(=O)NC[C@H]2C[C@@H]3CCN2C[C@@H]3CN2CCSCC2)c1	none
COc1cccc(-c2cn3c(n2)N(C(=O)Cc2ccsc2)CCC3)c1	none
Cc1cccc(-c2ocnc2C(=O)N2CCCOCCNC(=O)CC2)c1	none
O=C(CCC1CCCN(S(=O)(=O)c2ccccc2F)C1)NCCc1ccccc1 (stereo not drawn)	none
Cc1ncccc1Oc1ncnc(-c2cc(N)nc3[nH]ccc23)c1C	none
CN(CC1CCOC1)C(=O)Nc1c(F)cccc1F (stereo not drawn)	none
Cc1c(CN2C[C@@H](CN(C)CCO)[C@@H](CO)C2)[nH]c2c(Cl)cccc12	Pf Dd2 inh 13µM
Cc1ccc(CN2CC[C@@](C)(O)[C@H](N3CCCC3)C2)o1	none
O=C(NCCCN1CCCCC1)c1ccc2c(c1)sc1nc(-c3ccc(F)cc3)cn12	Pf Dd2 inh 2.8µM
O=C(C1CCCC1)N1CCC(N2C(=O)C(O)C23CCCCC3)CC1 (stereo not drawn)	none
CCn1ccc(C(=O)N2CCC3(CCCCO3)CC2)n1	none
CCn1nccc1C(=O)N1CCC(N2C(=O)C3(CCCCC3)C2c2ccncc2)CC1 (stereo not drawn)	none
COc1ccc(Nc2cnc3ccc(-c4ccccc4)nn23)cc1	Pf Dd2 inh 5.6µM
O=C(c1cnccn1)N1C[C@@H]2OCC(=O)N(CC3CC3)[C@@H]2C1	none
CCn1c(C)c(C)c2cc(C(=O)NCCCN3CCCCC3)ccc21	none
CCOc1cc(=O)n2c(c1C(=O)Nc1cc(Cl)c(OC)cc1OC)CCCC2	none
Cc1ccc(-c2cc(C(=O)Oc3ccccc3)c3cccc(C)c3n2)cc1	none
COc1ccc(OC)c(S(=O)(=O)N2CCCC(Cn3c(C)nc4cccnc43)C2)c1 (stereo not drawn)	none
CCOc1ccc(S(=O)(=O)N2CCc3nc4cc[nH]n4c(=O)c3C2)cc1	none
CN1C(=O)[C@H]2CN(Cc3cc(F)cc(F)c3)C[C@H]2C1=O	none
COCCC(=O)N1[C@H]2CC[C@@H]1c1cnc(-c3ccccc3)nc1C2	none
COc1ccccc1NC(=O)Cn1c(-c2ccccc2)nc(C)cc1=O	none
CC(C)NC(=O)N1CCC2(CC1)C(=O)NCN2C(=O)Cc1c[nH]c2ccccc12	none
O=C1C(c2ccc(C(F)(F)F)cc2)=C(Nc2ccc(Cl)cc2)c2ccccc21	Pf Dd2 inh 0.89µM
COc1ccc(Nc2cc3c(cn2)CN(CCc2ccccc2)CCN3)cn1	none
CC(C)COc1ccc(C(=O)NCC2(N3CCN(C)CC3)CCCCC2)cc1	Pf Dd2 inh 10µM
CCN(CC)C(=O)[C@@H]1C[C@@H](NC(=O)c2ccn(CC)c(=O)c2)CN1C(C)=O	none
CCOc1cccc(C2c3c(-c4cc(C)ccc4O)n[nH]c3C(=O)N2Cc2ccco2)c1 (stereo not drawn)	Pf Dd2 inh 10µM
COc1ccccc1N1CCN(C(=O)c2cnn(-c3cccc(Cl)c3)c2C2CCN(C(=O)OC(C)(C)C)CC2)CC1	Pf Dd2 inh 7.9µM
COCCN1C(=O)[C@@H]2C[C@@H](CN2Cc2ccccn2)Oc2ccccc21	Pf Dd2 inh 10µM
CN1CCCN(CC(=O)N2C[C@H](NS(C)(=O)=O)[C@@H](C3CC3)C2)CC1	none
O=C1CC2CCCC(C1)N2C(=O)c1cccc(Br)c1	none
CN(Cc1cccc2ccccc12)C(=O)c1cc(CN2CCOCC2)on1	none
O=S(=O)(c1ccccc1)c1nc(-c2cccs2)oc1N1CCCCC1	none
C[C@@H]1CCC[C@H](C)N1CC(=O)N1CCn2nc(Cc3ccccc3)cc2C1	Pf Dd2 inh 11µM
C#C[C@H]1CN2CC[C@H]1C[C@@H]2COC(=O)Nc1ccc(C(C)(C)C)cc1	none
CC(C)(C)CC(=O)N[C@H]1C[C@@](O)(C(=O)NCC(N)=O)C[C@@H](O)[C@@H]1O	none
Cc1ccc(CNC(=O)CC2CCCN(c3cnn(C)c(=O)c3)C2)cc1 (stereo not drawn)	none
COC(=O)C1=CN(CC(=O)N(C)c2ccccc2)S(=O)(=O)N=C1C	none
COc1cccc(N2CCN(S(=O)(=O)c3cc(-c4cc(C)no4)ccc3C)CC2)c1	none
O=C1NC2(CCN(C(=O)c3ccccc3)CC2)Oc2ccccc21	none
CC(C)(C)CC(=O)N[C@H]1C[C@@H](Cc2cc(COc3ccccc3)on2)C1(C)C	none
CCOc1ccc(-c2cn3c(n2)sc2cc(C(=O)N4CCCC(C)C4)ccc23)cc1 (stereo not drawn)	Pf Dd2 inh 7.1µM
C[C@@H](NC(=O)Nc1cccnc1)c1onc(-c2ccc(F)cc2)c1C(=O)O	none
CC(C)COc1ccc(C(=O)N2CCN(CCc3ccncc3)CC2)cc1	none
CC(C)c1nc2c(NC(=O)COc3ccccc3)cccn2n1	none
CCCC1c2nccn2CCCN1C(=O)c1cc(C)no1 (stereo not drawn)	none

Compound activity deposited in PubChem BioAssay by National Center for Advancing Translational Sciences (NCATS).
